Screens from PubChem BioAssay.
This is a sample that favours compounds with a hit; in the whole collection about 3.1% have one here.
UHRF1 binding – UHRF1 methylated DNA binding inhibitors, primary screen, counter-screen for MBD2 inhibitor project, biochemical, TR-FRET, human UHRF1, single concentration. E3 ubiquitin-protein ligase UHRF1 (Homo sapiens), Q96T88. UHRF1 binding to methylated oligo. inhibition, % at 4.4 µM. hit rate 0.75% among 370,000. AID 687016, 2013;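 note: UHRF1 SRA domain binding a hemimethylated CpG hairpin DNA probe; 0% = median of test compound wells and 100% = reference inhibitor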
Target sequence (Q96T88 whole entry, looked up, the tested form may be a part): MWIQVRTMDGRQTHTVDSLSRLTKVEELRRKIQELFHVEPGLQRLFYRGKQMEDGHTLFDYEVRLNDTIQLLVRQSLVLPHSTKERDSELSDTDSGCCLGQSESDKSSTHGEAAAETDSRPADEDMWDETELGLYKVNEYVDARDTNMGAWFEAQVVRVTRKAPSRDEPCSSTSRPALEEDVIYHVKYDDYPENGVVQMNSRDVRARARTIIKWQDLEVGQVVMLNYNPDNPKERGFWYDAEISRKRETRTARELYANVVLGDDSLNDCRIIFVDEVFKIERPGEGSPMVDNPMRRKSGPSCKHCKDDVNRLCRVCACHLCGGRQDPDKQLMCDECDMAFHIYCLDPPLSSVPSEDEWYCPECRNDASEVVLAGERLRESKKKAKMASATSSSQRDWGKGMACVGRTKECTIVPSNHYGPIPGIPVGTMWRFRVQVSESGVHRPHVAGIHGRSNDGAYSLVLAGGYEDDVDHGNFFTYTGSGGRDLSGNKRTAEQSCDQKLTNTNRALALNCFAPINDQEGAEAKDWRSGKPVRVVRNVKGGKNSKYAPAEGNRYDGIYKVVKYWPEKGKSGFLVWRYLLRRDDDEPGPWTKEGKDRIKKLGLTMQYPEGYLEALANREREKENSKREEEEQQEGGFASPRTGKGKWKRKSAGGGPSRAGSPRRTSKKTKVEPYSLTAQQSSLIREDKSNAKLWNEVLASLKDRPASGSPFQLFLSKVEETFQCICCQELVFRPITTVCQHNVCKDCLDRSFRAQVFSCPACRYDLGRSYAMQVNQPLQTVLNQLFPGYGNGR
Rin1 Abl inh – inhibitors of Rin1-Abl protein binding, primary screen, biochemical, TR-FRET | inhibition, % at 7.35 µM | hit rate 0.4% among 360,000 | AID 588664, 2011; in the data active = inhibition above about 5%, passing the limit was not always enough
MBD2 inh – inhibitors of MBD2 binding to methylated DNA, primary screen, biochemical, TR-FRET, DNA-binding domain, human. MBD2 binding to methylated oligonucleotide. AID 686964, 2013. inhibition, % at 4.4 µM. hit rate 0.31% among 370,000; in the data active = inhibition above about 13%
proKLK7 act – proKLK7 zymogen activators, primary screen, biochemical, fluorescence intensity. AID 652039, 2013. purified proKLK7, EDANS-DABCYL substrate fluorescence; 100% is mature enzyme control, 0% vehicle. activation, % at 7 µM. Kallikrein-7 (Homo sapiens), P49862. hit rate 0.9% among 370,000;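 active = activation above the mean of all tested compounds plus 3 SD, computed per campaign excluding outliers beyond control limits, cut at about 13% in these data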
LEDGF integ inh – blockers of LEDGF/p75-dependent integrase strand transfer – biochemical, TR-FRET, high throughput, primary screen; HIV-1 integrase (with human LEDGF/p75); TR-FRET IN-LEDGF/p75 DNA integration, Eu/Cy5; inhibition, % at 3.7 µM; hit rate 0.64% among 370,000; AID 743269, 2014;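 active = inhibition above the screen-wide mean plus 3 SD, cut at about 13% in these data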;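 note: signal is the Cy5 over europium emission ratio at 671 and 618 nm; 0% = plate median of compound wells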
Neddyl block – inhibitors of cullin neddylation, primary screen, biochemical, TR-FRET, uHTS, NAE and Ubc12; calls only at 25 µM; NEDD8-conjugating enzyme Ubc12 (Homo sapiens) + NEDD8-activating enzyme E1 regulatory …; hit rate 0.58% among 360,000; in the data active = inhibition above about 36%
Rin1 Abl conf – Rin1-Abl binding inhibitor retest, confirmation, biochemical, TR-FRET. shares compounds with Rin1 Abl inh. purified proteins. inhibition, % at 7.35 µM. hit rate 49% among 1,300. AID 602124, 2011; in the data active = inhibition above about 6.5%
GFP quench – GFP fluorescence inhibitors and quenchers, artefact control for Rin1-Abl interaction inhibitor project, biochemical; shares compounds with Rin1 Abl inh; inhibitors/quenchers counterscreen; inhibition, % at 6.75 µM; hit rate 8.5% among 1,300; AID 602125, 2011; in the data active = inhibition above about 6.5%;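 note: ABL1-eGFP fusion protein alone without its partner RIN1-SBP; 0% = protein with vehicle and 100% = wells lacking protein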
proKLK7 act conf – proKLK7 zymogen activators, confirmation, biochemical, fluorescence intensity, triplicate; hit rate 68% among 3,200; shares compounds with proKLK7 act; purified proKLK7, EDANS-DABCYL substrate fluorescence; scaled: vehicle 0, mature enzyme 100; activation, % at 7 µM;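 active = activation, as change over the incubation, above the mean of all tested compounds plus 3 SD, cut at about 13% in these data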
EDANS interfere – EDANS-DABCYL substrate optical interference, artefact control for kallikrein-7 zymogen activator project, biochemical, fluorescence intensity, high throughput | shares compounds with proKLK7 act | no enzyme, 4 h; solvent 0%, active enzyme control 100% | activation, % at 7 µM | hit rate 80% among 3,200;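 active = activation above the all-compound mean plus 3 SD, ignoring values outside control-based bounds, cut at about 4.8% in these data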;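 note: value is the 4 h activation minus the activation read at time zero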
UHRF1 DNA bind – UHRF1 methylated DNA binding inhibitors, counter-screen for MBD2 inhibitor project, biochemical, TR-FRET, human UHRF1; shares compounds with MBD2 inh; UHRF1 binding to methylated oligonucleotide; inhibition, % at 4.4 µM; hit rate 25% among 1,000; AID 720530, 2013;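 note: UHRF1 SRA domain binding a labeled hemimethylated CpG hairpin DNA; 0% = vehicle only and 100% = reference inhibitor with vehicle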
MBD2 DBD conf – inhibitors of MBD2 binding to methylated DNA, confirmation, biochemical, TR-FRET, DNA-binding domain, human; TR-FRET MBD2-DBD binding to methylated oligonucleotide; shares compounds with MBD2 inh; hit rate 26% among 1,000; inhibition, % at 4.4 µM; in the data active = inhibition above about 14%
IN multimer act – HIV-1 IN multimer formation enhancers, counter-screen for LEDGF/p75 integration inhibitor project, biochemical, TR-FRET. shares compounds with LEDGF integ inh. hit rate 17% among 2,000. TR-FRET HIV-1 integrase multimerization. activation, % at 7.7 µM. AID 1053131, 2014; in the data active = activation above about 8.9%
TR-FRET interf – TR-FRET optical interference artefacts, confirmation, artefact control for LEDGF/p75-dependent integration inhibitor project, biochemical, HIV-1 IN multimerization; shares compounds with LEDGF integ inh; TR-FRET optical interference counterscreen; inhibition, % at 7.7 µM; 2,000 tested, under 10 active; AID 1053135, 2014;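 active = inhibition above the mean over all tested compounds plus 3 SD, which no compound reached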;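 note: 0% = integrase with antibodies and DMSO and 100% = antibodies without integrase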
LEDGF integ conf – inhibitors of HIV-1 IN-LEDGF/p75 DNA integration, confirmation, biochemical, TR-FRET; shares compounds with LEDGF integ inh; TR-FRET LEDGF/p75-dependent HIV-1 integration; inhibition, % at 3.7 µM; hit rate 36% among 2,000; AID 1053136, 2014; in the data active = inhibition above about 14%
* = called active by the depositor. Cut-off read from the data, not from the text of the source, unless noted: active = inhibition above about 21%; inactive = the rest.

For CC(CC(=O)Nc1nnc(C(C)(C)C)s1)c1ccccc1 (stereo not drawn) the results were UHRF1 binding 0.9, Rin1 Abl inh -0.3, MBD2 inh 1.9, proKLK7 act -0.3, LEDGF integ inh -0.6 and Neddyl block inactive.
Screening COc1ccc(C2Nc3ccccc3C(=O)N2NC(=O)c2ccccc2)cc1OC (stereo not drawn) returned UHRF1 binding 0.3, Rin1 Abl inh -0.1, MBD2 inh 2.4, proKLK7 act 3.7 and LEDGF integ inh 5.2.
Screening Cc1ccc(S(=O)(=O)N2CCN(C(=O)N3CCOCC3)CC2)cc1C returned UHRF1 binding 8.3, Rin1 Abl inh 1.0, MBD2 inh 7.4, proKLK7 act -0.2, LEDGF integ inh 0.1 and Neddyl block inactive.
O=C(Cc1cnn(-c2ccccc2)c1)c1ccc(O)c(O)c1O was read as UHRF1 binding 5.2, Rin1 Abl inh 12.7*, MBD2 inh 4.0, proKLK7 act 0.5, LEDGF integ inh 22.1*, Neddyl block inactive, Rin1 Abl conf 2.4, GFP quench 11.2*, IN multimer act 10.2*, TR-FRET interf -36.4 and LEDGF integ conf 17.6*.
O=C(O)c1cccc2cccc(-c3c4ccc(=O)c(O)c-4oc4c(O)c(O)ccc34)c12 was read as UHRF1 binding 91.6*, Rin1 Abl inh 41.0*, MBD2 inh 66.5*, proKLK7 act 18.8*, LEDGF integ inh 89.7*, Neddyl block inactive, Rin1 Abl conf 45.1*, GFP quench 27.6*, IN multimer act 70.8*, TR-FRET interf -356.4 and LEDGF integ conf 93.4*.
For COc1ccccc1/C=C1/C(=O)N(c2ccccc2)N=C1C the results were UHRF1 binding 15.9, Rin1 Abl inh 13.2*, MBD2 inh 18.3*, proKLK7 act -0.1, LEDGF integ inh 52.0*, Neddyl block inactive, Rin1 Abl conf 0.8, GFP quench -0.6, UHRF1 DNA bind 5.5, MBD2 DBD conf -0.7, IN multimer act 2.0, TR-FRET interf -9.8 and LEDGF integ conf 5.3.
Screening O=C1CC(c2ccc(O)c(O)c2)Oc2c1ccc(O)c2O (stereo not drawn) returned UHRF1 binding 64.5*, Rin1 Abl inh 49.1*, MBD2 inh 34.9*, proKLK7 act 16.3*, LEDGF integ inh 92.7*, Neddyl block inactive, Rin1 Abl conf 45.5*, GFP quench 24.5*, proKLK7 act conf 7.7, EDANS interfere 7.7*, UHRF1 DNA bind 26.7*, MBD2 DBD conf 9.1, IN multimer act 57.4*, TR-FRET interf -289.1 and LEDGF integ conf 90.8*.
COCCN=c1scc(-c2ccco2)n1/N=C/c1ccc(O)c(O)c1O was read as UHRF1 binding 5.5, Rin1 Abl inh 20.0*, MBD2 inh 2.1, proKLK7 act -0.1, LEDGF integ inh 44.6*, Neddyl block inactive, Rin1 Abl conf 13.4*, GFP quench 11.2*, IN multimer act 16.0*, TR-FRET interf -57.3 and LEDGF integ conf 52.5*.
For CCOc1ccc(-n2c(COc3ccc(C)cc3)nnc2SCC(=O)c2ccc3ccccc3c2)cc1 the results were UHRF1 binding 9.1, MBD2 inh -3.2, proKLK7 act -0.3 and LEDGF integ inh 3.0.
`CN(C)Cc1cc(O)c(CN(C)C)cc1O` gave UHRF1 binding 15.1, Rin1 Abl inh 13.4*, MBD2 inh -1.2, proKLK7 act 6.4, LEDGF integ inh 23.9*, Neddyl block active, Rin1 Abl conf 2.1, GFP quench 4.3, IN multimer act 4.8, TR-FRET interf -17.3 and LEDGF integ conf 29.7*.
For O=C(NC1CCCCC1)c1cc2ccccc2cc1O the results were UHRF1 binding 1.6, Rin1 Abl inh -1.6, MBD2 inh 0.9, proKLK7 act -9.4, LEDGF integ inh 1.9 and Neddyl block inactive.
Nc1ccc(-n2nc3ccccc3n2)cc1 was read as UHRF1 binding -3.3, Rin1 Abl inh -3.2, MBD2 inh -4.2, proKLK7 act 0.3 and LEDGF integ inh 1.7.
